In the library only some 7.5% were active in any assay of this set; here they are far more common.
Rab9 promoter act: activators of Rab9 promoter. Huh7 Rab9 promoter-luciferase reporter, luminescence, 24 h. Potency, µM (top dose mostly 9.22 µM), hits mostly activators. hit rate 2.8% among 320,000. AID 485297; note: nearly all actives have a fitted effect of over 60% in size
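Measured in stably transfected Huh7 cells bearing a Rab9 promoter–luciferase construct: 24 h compound treatment at 37 °C, followed by luminescence detection.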
FLuc counter: inhibits or activates purified firefly luciferase, miR-21 counter-screen | purified FLuc, Km substrates, luminescence inhibition | P08659 | hit rate 6.9% among 360,000 | Potency, µM (highest dose often 57.5 µM), usual class: inhibitors; note: nearly all actives have a fitted effect of over 55% in size
Target sequence (P08659 whole entry, looked up): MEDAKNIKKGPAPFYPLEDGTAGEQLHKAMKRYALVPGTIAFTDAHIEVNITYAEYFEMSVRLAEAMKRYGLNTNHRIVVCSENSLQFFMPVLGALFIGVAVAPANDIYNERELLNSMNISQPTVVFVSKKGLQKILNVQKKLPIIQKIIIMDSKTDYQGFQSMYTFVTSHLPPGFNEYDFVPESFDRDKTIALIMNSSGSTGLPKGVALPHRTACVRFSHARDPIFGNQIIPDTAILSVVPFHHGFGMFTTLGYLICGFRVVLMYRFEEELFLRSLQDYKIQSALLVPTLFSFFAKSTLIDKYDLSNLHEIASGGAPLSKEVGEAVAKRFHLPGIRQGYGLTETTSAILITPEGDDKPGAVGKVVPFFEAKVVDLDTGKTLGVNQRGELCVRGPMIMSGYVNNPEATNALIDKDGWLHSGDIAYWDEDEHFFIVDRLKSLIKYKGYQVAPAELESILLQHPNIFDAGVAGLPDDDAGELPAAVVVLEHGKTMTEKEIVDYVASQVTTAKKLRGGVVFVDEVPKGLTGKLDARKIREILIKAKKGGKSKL
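Purified P. pyralis luciferase, 10 nM final, with Km-level 10 uM D-luciferin and 10 uM ATP in 50 mM Tris acetate pH 7.5, 10 mM Mg acetate, 0.01% Tween-20, 0.05% BSA; 6-point qHTS titration about 60 µM downward; luminescence read.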
KinaseGlo FLuc: Kinase-Glo luciferase inhibition (counter-screen) | Q27757 | Kinase-Glo luciferase, ATP luminescence, 8 min | Potency, µM (highest dose often 38.3 µM), actives largely listed as inhibitors | hit rate 0.28% among 200,000; note: nearly all actives have a fitted effect of over 60% in size
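Inhibition of Kinase-Glo luciferase light generation was assessed at 10 uM ATP in pH 7.2 imidazole buffer, with luminescence measured after eight minutes at ambient temperature.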
ELG1 genotox: genotoxicity induction in ELG1-luciferase HEK293T cells; hit rate 1.3% among 330,000; HEK293T ELG1-luciferase reporter, luminescence, 16 h; AID 504466; Potency, µM (highest dose often 46 µM), most hits filed as activators; note: nearly all actives have a fitted effect of over 60% in size
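Reporter readout depends on ELG1 protein level, which increases with genetic stress. After 16 hr compound exposure at 37 °C, luciferase activity was quantified using ONE-Glo.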
SMN2 splice enh: enhancers of SMN2 splice variant expression. HEK293 SMN2-luciferase splicing reporter, luminescence, 30-36 h. Potency, µM (series often up to 46.1 µM), usual class: activators. hit rate 2.8% among 210,000; note: nearly all actives have a fitted effect of over 55% in size
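HEK293 cells carry an SMN2 […]–luciferase reporter in which exon 7 inclusion puts luciferase in frame. Cells were plated 10-12 h before compound addition, then incubated 30-36 h at 37C. ONE-Glo luminescence was read; sodium butyrate at 4.5 mM final served as control.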
NPC1 prom act: activates the NPC1 promoter | hit rate 2.4% among 320,000 | Potency, µM (series often up to 9.22 µM), hits mostly activators | AID 485313 | Huh7 NPC1 promoter luciferase reporter, 24 h; note: nearly all actives have a fitted effect of over 60% in size
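Luciferase expression driven by the NPC1 promoter was measured in stably transfected Huh7 cells after a 24 h compound incubation, using a luciferase reagent and a luminescence read.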
A number is an active result; i = inactive; ? = inconclusive; nt = no result shown; [ ] = another dose, or the depositor's remark. Calls come from the whole dose curve; as a rule, active = well fitted curve in the direction sought with a large enough effect; inconclusive = small, poorly fitted or top-dose-only effect, or another doubt; inactive = no such curve, though single readings can be large; an effect the other way counts as inactive or inconclusive.

SMILES	Rab9 promoter act	FLuc counter	KinaseGlo FLuc	ELG1 genotox	SMN2 splice enh	NPC1 prom act
N#Cc1ccc(CS(=O)(=O)c2nnnn2C2CCCCC2)cc1	nt	nt	i	nt	i	nt
COc1ccc(/C=C(\C#N)C(=O)Nc2cccc(C)n2)cc1	i	0.95µM	nt	i	nt	i
Cc1cccc(NC(=O)/C(C#N)=C/c2cccc([N+](=O)[O-])c2)n1	i	?	nt	i	nt	i
CC1Sc2ccc(C(=O)Nc3ncccc3O)cc2NC1=O (stereo not drawn)	0.89µM	7.6µM	nt	?	nt	1.3µM
Cc1ccc(C)c(NC(=O)Cn2c(=O)nc(-c3ccccc3)c3ccccc32)c1	nt	i	nt	nt	nt	nt
CCN(CC)S(=O)(=O)c1cc(C(=O)N=c2sccn2C)ccc1OC	i	i	nt	i	nt	i
O=C(NCCCCNC(=O)c1ccc(F)cc1)c1ccc(F)cc1	i	i	nt	i	nt	i
O=C(NCCC1=CCCCC1)NC1CCCCC1	0.79µM	6.7µM	i	?	7.1µM	1.4µM
O=C(Nc1ccc2ncccc2c1)c1ccccc1Br	2.8µM	12µM	nt	6.5µM	nt	?
COc1cccc(Cn2c(=O)cc(C)c3c(C)nn(C)c32)c1	nt	i	nt	nt	nt	nt
O=C(N/N=C/c1ccc(-c2cccc(C(F)(F)F)c2)o1)c1ccccc1Br	i	21.3µM	i	i	i	i
CCOC(=O)Cc1ccc(NC(=O)c2ccc(C(C)(C)C)cc2)cc1	i	1.1µM	i	i	i	i
CC(=O)c1ccc(N2CCN(S(=O)(=O)c3ccc4[nH]c5c(c4c3)CCCC5)CC2)cc1	nt	i	nt	nt	nt	nt
CCC(=O)Nc1cc(-c2nc3cc(C)cc(C)c3o2)ccc1C	nt	1.69µM	nt	nt	i	nt
CCOC(=O)CNC(=O)c1ccc2c(c1)OCCO2	?	19µM	i	?	i	?
COc1ccccc1-c1cc(C(=O)NCCN2CCOCC2)no1	i	i	i	i	i	i
CC(=O)Nc1ccccc1C(=O)C(=O)O	i	i	i	i	i	i
Cc1c(NC(=O)Nc2ccc3c(c2)OCO3)cccc1[N+](=O)[O-]	?	?	nt	i	nt	3.2µM
Cc1cc(C)n2nc(-c3ccc(Cl)cc3)cc2n1	3.5µM	3.8µM	nt	15µM	nt	4µM
COc1cc(/C=C2\SC(=S)N(CC(=O)O)C2=O)ccc1OC(=O)c1ccco1	i	7.6µM	nt	i	nt	?
CONC(=O)C1CCN(C(=O)OCc2ccccc2)CC1	?	i	i	i	7.94µM	?
COC(=O)CSc1nc2ccc(NC(=O)c3ccccc3C(=O)N3CCOCC3)cc2s1	i	i	nt	i	nt	i
O=C1NN(c2cccc(Br)c2)C(=O)/C1=C/c1ccc(-c2cc([N+](=O)[O-])ccc2O)o1	i	?	nt	i	nt	i
Nc1nc2c(nc(Br)n2C2O[C@H]3COP(=O)(O)O[C@@H]3C2O)c(=O)[nH]1 (stereo partly drawn)	nt	nt	i	nt	i	nt
O=C(COC(=O)c1ccc(O)cc1O)c1ccc(Cl)cc1	i	17µM	nt	i	nt	i
SMILES	Rab9 promoter act	FLuc counter	KinaseGlo FLuc	ELG1 genotox	SMN2 splice enh	NPC1 prom act
Cc1occc1C(=O)N=Nc1c(O)n(C)c2ccccc12	?	1.7µM	i	?	2.8µM	?
Cc1cccc2cc(/C=N/Nc3ccc(C(=O)O)cc3)c(Cl)nc12	0.398µM	0.675µM	nt	5.17µM	nt	0.398µM
CCOC(=O)Cn1c(=O)n(-c2ccc(Cl)cc2)c2nc(-c3ccc(Cl)cc3)nc(C(N)=O)c21	nt	i	nt	nt	nt	nt
CCOc1cccc(C(=O)N(Cc2ccc(CC)cc2)C2CCS(=O)(=O)C2)c1 (stereo not drawn)	nt	i	nt	nt	i	nt
CC(=Nc1ccccc1)c1sc2ccccc2c1O	?	1.51µM	i	2.91µM	11.2µM	i
O=C(N/N=C/c1ccc([N+](=O)[O-])cc1)c1ccc(NS(=O)(=O)c2cccs2)cc1	i	21µM	nt	i	nt	i
O=C(NCc1cccc(Br)c1)c1ccc(-n2cnc3cccnc32)cc1	nt	i	nt	nt	nt	nt
O=c1c2cccc3c(N4CCOCC4)ccc(c32)c2nc3ccccc3n12	i	5.4µM	i	?	i	i
O=C(O)c1cccc(NC(=S)N/N=C/c2ccccn2)c1	0.32µM	0.38µM	i	?	0.89µM	0.28µM
CCOC(=O)Cn1nc(NC(=O)c2cc(OC)cc(OC)c2)cc1C	i	i	nt	i	nt	i
CC(C)(C)c1ccc(C(=O)NCCc2ccccc2)cc1	0.089µM	0.76µM	nt	?	nt	0.35µM
CCCc1nnc(NC(=O)c2cc(=O)c3cc(C)c(C)cc3o2)s1	nt	12µM	nt	nt	i	nt
c1ccc(-n2ncc3c2ncn2nc(-c4ccco4)nc32)cc1	1.1µM	0.85µM	i	1.6µM	11µM	3.2µM
COc1ccc(C2=C/C(=C\c3cccc(OC(C)=O)c3)C(=O)O2)cc1	i	24µM	i	i	?	i
CCCCCCCCCCCCCCCC(=O)NCCCC(=O)O	nt	nt	i	nt	i	nt
COc1ccccc1CNc1nc(-c2ccco2)nn1S(=O)(=O)c1ccc(C)cc1	nt	i	nt	nt	nt	nt
COc1cc(/C=N/n2cnnc2)ccc1OCc1ccccc1	i	i	i	i	i	i
Cc1ccc2nc(-c3ccc(NC(=O)COc4ccc(Cl)c(C)c4)cc3)sc2c1	nt	21µM	nt	nt	14µM	nt
COc1ccc(-c2cc(C(=O)NC3CCCC3)no2)cc1OC	i	i	i	i	i	?
CSc1ccc(CCNC(=O)CCn2c(=O)c3cccn3c3ccc(F)cc32)cc1	nt	i	nt	nt	nt	nt
COc1ccccc1N1CCN(C(=O)CSc2nc3ccccc3nc2Cc2ccccc2)CC1	nt	i	nt	nt	nt	nt
Cc1ccc2nc(-c3ccc(NC(=O)C(C)N4C(=O)c5ccccc5C4=O)cc3)sc2c1 (stereo not drawn)	i	8.49µM	i	?	11.2µM	?
CCc1ccc(NC(=O)Cn2cc(S(=O)(=O)N3CCCC3)c(S(=O)(=O)N3CCCC3)c2)cc1	nt	i	nt	nt	nt	nt
Cc1ccccc1C(=O)Nc1cccc(-c2cn3cccnc3n2)c1	nt	i	nt	nt	nt	nt
CC(=O)OCCCN1c2ccccc2Nc2nnc(-c3ccccc3)cc21	1.58µM	2.39µM	i	?	14.1µM	1.78µM
SMILES	Rab9 promoter act	FLuc counter	KinaseGlo FLuc	ELG1 genotox	SMN2 splice enh	NPC1 prom act
Cc1ccc(O)c(-c2cc(-c3ccccc3C)[nH]n2)c1	i	?	i	i	i	i
CC1(C(=O)NC2CCCCC2)Cc2ccccc2C(=O)N1Cc1ccccc1Cl (stereo not drawn)	nt	i	nt	nt	i	nt
Cc1cccc(C)c1OCC(=O)Nc1c(C(=O)c2ccccc2)oc2ccccc12	nt	i	nt	nt	i	nt
Cc1cc(Cl)ccc1OCC(=O)Nc1c(Cl)ccc2nsnc12	nt	i	nt	nt	i	nt
O=C(O)Cc1ccc(NC(=O)c2ccc(NC(=O)c3ccco3)cc2)cc1	i	?	i	i	i	i
CCn1cnc2cc(NCc3ccncc3)ccc21	i	i[2.3 µM]	i	i	nt	i
Cc1ccc(CNc2ccc3c(c2)OCO3)c(C)c1	nt	21.3µM	i	nt	i	nt
Cn1c(=O)c2sccc2n2c(CCCC(=O)NCc3ccccc3)nnc12	nt	i	nt	nt	nt	nt
CC1=NN(c2ccc(C(=O)O)cc2)C(=O)/C1=C/c1ccc(-c2ccccc2F)o1	i	4.78µM	nt	i	nt	i
Cc1ccc2[nH]c3c(N4CCCCCC4)ncnc3c2c1	i	19µM	i	i	i	i
